From PubChem BioAssay AID504725 (Broad Institute, 2011)
Potency and affinity values are given separately. The source made the active and inactive calls. How the calls were made is not given here.

These compounds were tested against KSHV LANA C-terminal domain (residues 932-1162) binding to LBS DNA (UniProt O40947) (assay: inhibitors of C-LANA binding to LBS DNA, dose response, biochemical, fluorescence polarization, cherry-picked samples (AID 504725)). Settings: MBP-C-LANA / FAM-LBS DNA fluorescence polarization, percent change from plate compound-well median; series mostly up to 35 µM.

outcome, inactive:
O=C(COc1cccc(F)c1)Nc1nc(-c2cccnc2)cs1, CCN(CCCNC(=O)Cn1cc2c(n1)CCCC2)c1cccc(C)c1, Cc1cc(-c2nnc(SCC(=O)Nc3ccccc3)n2C)no1, CC(C(=O)Nc1ccccc1)N1C(=O)c2ccccc2C1=O (centres undefined), Cc1ccc(-c2nnn(CC(=O)NC3CCN(Cc4ccccc4)CC3)n2)cc1, C=CCN1C(=O)/C(=c2\sc3nc(=O)c(Cc4ccccc4Cl)nn3c2=O)c2ccccc21, Cc1cccc(N(Cc2ccccc2)C(=O)C2CCN(C(=O)c3ccccc3C)CC2)c1, Cc1cc(Cl)ccc1N1C(=O)CC(NNC(=O)c2cccnc2)C1=O (centres undefined), CC(=O)NC(C(=O)c1ccccc1)C(=O)c1ccccc1, Cc1ccc(C(CC(=O)N2CCCCC2)c2ccccc2)c(O)c1C (centres undefined), COc1cccc(NC(=S)N2CCN(C(c3ccccc3)c3ccccc3)CC2)c1, CSCCC(NC(=O)c1ccccc1Cl)C(=O)N1CCCC(C)C1 (centres undefined), CC(C)(C)OC(=O)C[C@@H]1C/C=C\C[C@H](CC(=O)N(CCO)Cc2ccccc2)C(=O)N[C@@H](c2ccccc2)COC1=O, COC(=O)C1CCN(C(=O)COC(=O)Cc2c[nH]c3ccccc23)CC1, CCN(C(=O)COC(=O)CNS(=O)(=O)c1ccc(SC)c([N+](=O)[O-])c1)C1CCCCC1, Cc1ccc(N=Nc2c(O)[nH]c3ccc(F)cc23)cc1, O=C1c2cccc3c(N4CCCCC4)ccc(c23)C(=O)N1c1cccc(O)c1, CC1Cc2ccccc2N1C(=O)CCS(=O)(=O)c1cccs1 (centres undefined), CC(C)(C)OC(=O)N1CCC[C@H]1c1nnc(SCc2cccc(Cl)c2)o1
